Experiments:
Assay in all cases: log2 ratio of Biotin-Ahx-Ub-VS probe labelling (fragment/DMSO); higher = less target engagement (more negative = stronger competition), active = hit call of the paper (q ≤ 0.05, log2 ratio ≤ -1)
Conditions in all cases: compound concentration: 200 uM; treatment time: 3 h
USP34 = USP34 (UniProt Q70CQ2)
Method in brief: (§1)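 The table lists average log2 ratios of fragment over vehicle, from an unpaired t-test on global-median-normalised Spectronaut label-free quantities. Proteins with ≥2 unique peptides were used. Samples were HEK293T lysate (495 µg) treated in triplicate with fragment at 200 µM or vehicle for 3 h, then with Biotin-Ahx-Ub-VS (0.5 µM final) for 1 h, with labelled DUBs NeutrAvidin-enriched and run by diaPASEF LC-MS/MS.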

USP36 = target: T1, USP36 (UniProt Q9P275)
T1 sequence (whole entry): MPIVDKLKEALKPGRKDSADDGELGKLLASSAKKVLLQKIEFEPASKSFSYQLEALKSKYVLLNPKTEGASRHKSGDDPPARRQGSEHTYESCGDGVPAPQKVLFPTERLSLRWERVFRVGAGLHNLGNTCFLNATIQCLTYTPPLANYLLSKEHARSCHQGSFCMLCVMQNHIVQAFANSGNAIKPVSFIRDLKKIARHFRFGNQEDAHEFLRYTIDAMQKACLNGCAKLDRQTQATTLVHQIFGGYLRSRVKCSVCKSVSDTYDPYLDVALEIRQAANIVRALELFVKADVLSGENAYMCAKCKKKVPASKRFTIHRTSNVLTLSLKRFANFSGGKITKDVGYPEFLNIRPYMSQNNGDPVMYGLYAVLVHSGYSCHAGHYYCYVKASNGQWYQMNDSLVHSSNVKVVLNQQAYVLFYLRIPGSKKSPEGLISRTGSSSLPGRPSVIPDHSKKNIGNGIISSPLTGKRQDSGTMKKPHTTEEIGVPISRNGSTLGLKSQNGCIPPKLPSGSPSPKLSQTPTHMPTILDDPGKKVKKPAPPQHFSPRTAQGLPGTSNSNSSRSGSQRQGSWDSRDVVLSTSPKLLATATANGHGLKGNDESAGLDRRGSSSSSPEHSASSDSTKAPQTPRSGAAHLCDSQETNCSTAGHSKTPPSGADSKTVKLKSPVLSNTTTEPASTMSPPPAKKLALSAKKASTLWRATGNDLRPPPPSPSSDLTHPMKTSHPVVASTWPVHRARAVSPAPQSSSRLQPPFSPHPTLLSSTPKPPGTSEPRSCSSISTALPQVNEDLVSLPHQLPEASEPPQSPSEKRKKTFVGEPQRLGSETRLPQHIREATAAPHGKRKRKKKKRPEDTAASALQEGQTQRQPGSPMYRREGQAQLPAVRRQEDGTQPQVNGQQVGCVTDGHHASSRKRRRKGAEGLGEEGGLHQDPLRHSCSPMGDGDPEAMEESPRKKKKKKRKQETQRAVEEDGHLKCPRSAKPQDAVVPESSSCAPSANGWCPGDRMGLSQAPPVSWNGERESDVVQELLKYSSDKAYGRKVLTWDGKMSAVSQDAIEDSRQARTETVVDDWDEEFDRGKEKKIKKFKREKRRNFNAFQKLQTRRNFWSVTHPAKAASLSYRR
Method in brief: as §1

USP38 = target: T2, USP38 (UniProt Q8NB14)
T2 sequence (whole entry): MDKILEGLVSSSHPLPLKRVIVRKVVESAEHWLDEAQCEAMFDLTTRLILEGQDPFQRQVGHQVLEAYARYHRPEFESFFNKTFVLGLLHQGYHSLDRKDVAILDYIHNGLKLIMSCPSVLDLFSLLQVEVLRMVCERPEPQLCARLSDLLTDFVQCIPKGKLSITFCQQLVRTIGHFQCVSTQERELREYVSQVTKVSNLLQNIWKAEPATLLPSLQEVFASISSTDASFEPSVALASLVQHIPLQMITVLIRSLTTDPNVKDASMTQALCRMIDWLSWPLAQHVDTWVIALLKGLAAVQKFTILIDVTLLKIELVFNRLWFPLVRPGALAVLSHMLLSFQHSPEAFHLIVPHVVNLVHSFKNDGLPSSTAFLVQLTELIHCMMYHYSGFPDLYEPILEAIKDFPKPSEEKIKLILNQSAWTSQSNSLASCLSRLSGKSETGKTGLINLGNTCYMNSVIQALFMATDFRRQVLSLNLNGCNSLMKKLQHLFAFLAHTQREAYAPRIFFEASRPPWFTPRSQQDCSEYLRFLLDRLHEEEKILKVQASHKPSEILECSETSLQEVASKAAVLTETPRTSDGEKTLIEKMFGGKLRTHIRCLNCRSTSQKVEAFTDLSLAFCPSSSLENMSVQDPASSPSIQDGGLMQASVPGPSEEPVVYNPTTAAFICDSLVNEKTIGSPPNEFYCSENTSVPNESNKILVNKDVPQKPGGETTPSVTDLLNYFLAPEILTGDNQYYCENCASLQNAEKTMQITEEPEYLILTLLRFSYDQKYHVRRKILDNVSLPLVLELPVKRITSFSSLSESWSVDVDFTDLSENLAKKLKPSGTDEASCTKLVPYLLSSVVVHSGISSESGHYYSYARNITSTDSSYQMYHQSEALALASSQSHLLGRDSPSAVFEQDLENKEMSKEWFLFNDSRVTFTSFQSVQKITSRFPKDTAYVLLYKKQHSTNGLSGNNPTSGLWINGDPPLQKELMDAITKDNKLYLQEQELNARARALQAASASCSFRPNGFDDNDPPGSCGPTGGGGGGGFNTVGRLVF
Method in brief: as §1

USP39 = target: T3, USP39 (UniProt Q53GS9)
T3 sequence (whole entry): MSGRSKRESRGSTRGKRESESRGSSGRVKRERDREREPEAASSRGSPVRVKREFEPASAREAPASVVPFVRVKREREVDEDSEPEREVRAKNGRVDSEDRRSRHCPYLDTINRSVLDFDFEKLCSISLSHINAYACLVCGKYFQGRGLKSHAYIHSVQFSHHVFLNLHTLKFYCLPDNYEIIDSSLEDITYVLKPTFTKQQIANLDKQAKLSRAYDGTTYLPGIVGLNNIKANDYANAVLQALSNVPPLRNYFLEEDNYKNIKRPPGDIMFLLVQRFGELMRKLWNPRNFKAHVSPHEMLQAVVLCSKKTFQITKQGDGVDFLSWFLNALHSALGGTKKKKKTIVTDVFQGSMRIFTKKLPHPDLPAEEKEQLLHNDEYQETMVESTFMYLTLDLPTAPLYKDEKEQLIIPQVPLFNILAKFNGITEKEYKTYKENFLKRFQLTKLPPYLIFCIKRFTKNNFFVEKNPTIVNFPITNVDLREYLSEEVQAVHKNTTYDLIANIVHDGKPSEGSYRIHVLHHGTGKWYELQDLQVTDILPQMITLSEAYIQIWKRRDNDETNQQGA
Method in brief: as §1

USP4 = target: T4, USP4 (UniProt Q13107)
T4 sequence (whole entry): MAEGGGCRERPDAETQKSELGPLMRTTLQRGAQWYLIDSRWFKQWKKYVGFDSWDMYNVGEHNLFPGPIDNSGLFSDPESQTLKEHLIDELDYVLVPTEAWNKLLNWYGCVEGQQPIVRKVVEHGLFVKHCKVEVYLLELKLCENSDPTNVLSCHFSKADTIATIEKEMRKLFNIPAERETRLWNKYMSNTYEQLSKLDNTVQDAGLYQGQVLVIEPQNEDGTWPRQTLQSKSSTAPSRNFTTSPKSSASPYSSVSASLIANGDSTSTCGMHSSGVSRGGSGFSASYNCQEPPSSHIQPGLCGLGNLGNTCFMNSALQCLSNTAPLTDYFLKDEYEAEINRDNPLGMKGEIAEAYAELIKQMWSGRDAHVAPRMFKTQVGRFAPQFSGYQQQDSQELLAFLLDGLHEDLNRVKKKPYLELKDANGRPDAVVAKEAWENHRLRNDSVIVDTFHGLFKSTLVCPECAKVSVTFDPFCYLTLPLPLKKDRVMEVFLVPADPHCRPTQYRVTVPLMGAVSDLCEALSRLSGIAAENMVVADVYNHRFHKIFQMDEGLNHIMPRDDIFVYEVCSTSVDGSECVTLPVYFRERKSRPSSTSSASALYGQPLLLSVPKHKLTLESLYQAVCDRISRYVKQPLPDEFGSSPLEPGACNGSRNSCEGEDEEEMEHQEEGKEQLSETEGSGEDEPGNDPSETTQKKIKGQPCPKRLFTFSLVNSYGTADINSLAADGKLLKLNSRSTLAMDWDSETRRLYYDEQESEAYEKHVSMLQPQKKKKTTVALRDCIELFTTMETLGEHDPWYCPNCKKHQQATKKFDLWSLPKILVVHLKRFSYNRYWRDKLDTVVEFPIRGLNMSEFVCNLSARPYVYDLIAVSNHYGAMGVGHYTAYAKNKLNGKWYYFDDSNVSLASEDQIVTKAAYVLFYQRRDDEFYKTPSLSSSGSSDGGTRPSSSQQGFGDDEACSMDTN
Method in brief: as §1

Measured: log2 ratio of Biotin-Ahx-Ub-VS probe labelling

Sequence of USP34 (Q70CQ2 whole entry, the tested form may be a part): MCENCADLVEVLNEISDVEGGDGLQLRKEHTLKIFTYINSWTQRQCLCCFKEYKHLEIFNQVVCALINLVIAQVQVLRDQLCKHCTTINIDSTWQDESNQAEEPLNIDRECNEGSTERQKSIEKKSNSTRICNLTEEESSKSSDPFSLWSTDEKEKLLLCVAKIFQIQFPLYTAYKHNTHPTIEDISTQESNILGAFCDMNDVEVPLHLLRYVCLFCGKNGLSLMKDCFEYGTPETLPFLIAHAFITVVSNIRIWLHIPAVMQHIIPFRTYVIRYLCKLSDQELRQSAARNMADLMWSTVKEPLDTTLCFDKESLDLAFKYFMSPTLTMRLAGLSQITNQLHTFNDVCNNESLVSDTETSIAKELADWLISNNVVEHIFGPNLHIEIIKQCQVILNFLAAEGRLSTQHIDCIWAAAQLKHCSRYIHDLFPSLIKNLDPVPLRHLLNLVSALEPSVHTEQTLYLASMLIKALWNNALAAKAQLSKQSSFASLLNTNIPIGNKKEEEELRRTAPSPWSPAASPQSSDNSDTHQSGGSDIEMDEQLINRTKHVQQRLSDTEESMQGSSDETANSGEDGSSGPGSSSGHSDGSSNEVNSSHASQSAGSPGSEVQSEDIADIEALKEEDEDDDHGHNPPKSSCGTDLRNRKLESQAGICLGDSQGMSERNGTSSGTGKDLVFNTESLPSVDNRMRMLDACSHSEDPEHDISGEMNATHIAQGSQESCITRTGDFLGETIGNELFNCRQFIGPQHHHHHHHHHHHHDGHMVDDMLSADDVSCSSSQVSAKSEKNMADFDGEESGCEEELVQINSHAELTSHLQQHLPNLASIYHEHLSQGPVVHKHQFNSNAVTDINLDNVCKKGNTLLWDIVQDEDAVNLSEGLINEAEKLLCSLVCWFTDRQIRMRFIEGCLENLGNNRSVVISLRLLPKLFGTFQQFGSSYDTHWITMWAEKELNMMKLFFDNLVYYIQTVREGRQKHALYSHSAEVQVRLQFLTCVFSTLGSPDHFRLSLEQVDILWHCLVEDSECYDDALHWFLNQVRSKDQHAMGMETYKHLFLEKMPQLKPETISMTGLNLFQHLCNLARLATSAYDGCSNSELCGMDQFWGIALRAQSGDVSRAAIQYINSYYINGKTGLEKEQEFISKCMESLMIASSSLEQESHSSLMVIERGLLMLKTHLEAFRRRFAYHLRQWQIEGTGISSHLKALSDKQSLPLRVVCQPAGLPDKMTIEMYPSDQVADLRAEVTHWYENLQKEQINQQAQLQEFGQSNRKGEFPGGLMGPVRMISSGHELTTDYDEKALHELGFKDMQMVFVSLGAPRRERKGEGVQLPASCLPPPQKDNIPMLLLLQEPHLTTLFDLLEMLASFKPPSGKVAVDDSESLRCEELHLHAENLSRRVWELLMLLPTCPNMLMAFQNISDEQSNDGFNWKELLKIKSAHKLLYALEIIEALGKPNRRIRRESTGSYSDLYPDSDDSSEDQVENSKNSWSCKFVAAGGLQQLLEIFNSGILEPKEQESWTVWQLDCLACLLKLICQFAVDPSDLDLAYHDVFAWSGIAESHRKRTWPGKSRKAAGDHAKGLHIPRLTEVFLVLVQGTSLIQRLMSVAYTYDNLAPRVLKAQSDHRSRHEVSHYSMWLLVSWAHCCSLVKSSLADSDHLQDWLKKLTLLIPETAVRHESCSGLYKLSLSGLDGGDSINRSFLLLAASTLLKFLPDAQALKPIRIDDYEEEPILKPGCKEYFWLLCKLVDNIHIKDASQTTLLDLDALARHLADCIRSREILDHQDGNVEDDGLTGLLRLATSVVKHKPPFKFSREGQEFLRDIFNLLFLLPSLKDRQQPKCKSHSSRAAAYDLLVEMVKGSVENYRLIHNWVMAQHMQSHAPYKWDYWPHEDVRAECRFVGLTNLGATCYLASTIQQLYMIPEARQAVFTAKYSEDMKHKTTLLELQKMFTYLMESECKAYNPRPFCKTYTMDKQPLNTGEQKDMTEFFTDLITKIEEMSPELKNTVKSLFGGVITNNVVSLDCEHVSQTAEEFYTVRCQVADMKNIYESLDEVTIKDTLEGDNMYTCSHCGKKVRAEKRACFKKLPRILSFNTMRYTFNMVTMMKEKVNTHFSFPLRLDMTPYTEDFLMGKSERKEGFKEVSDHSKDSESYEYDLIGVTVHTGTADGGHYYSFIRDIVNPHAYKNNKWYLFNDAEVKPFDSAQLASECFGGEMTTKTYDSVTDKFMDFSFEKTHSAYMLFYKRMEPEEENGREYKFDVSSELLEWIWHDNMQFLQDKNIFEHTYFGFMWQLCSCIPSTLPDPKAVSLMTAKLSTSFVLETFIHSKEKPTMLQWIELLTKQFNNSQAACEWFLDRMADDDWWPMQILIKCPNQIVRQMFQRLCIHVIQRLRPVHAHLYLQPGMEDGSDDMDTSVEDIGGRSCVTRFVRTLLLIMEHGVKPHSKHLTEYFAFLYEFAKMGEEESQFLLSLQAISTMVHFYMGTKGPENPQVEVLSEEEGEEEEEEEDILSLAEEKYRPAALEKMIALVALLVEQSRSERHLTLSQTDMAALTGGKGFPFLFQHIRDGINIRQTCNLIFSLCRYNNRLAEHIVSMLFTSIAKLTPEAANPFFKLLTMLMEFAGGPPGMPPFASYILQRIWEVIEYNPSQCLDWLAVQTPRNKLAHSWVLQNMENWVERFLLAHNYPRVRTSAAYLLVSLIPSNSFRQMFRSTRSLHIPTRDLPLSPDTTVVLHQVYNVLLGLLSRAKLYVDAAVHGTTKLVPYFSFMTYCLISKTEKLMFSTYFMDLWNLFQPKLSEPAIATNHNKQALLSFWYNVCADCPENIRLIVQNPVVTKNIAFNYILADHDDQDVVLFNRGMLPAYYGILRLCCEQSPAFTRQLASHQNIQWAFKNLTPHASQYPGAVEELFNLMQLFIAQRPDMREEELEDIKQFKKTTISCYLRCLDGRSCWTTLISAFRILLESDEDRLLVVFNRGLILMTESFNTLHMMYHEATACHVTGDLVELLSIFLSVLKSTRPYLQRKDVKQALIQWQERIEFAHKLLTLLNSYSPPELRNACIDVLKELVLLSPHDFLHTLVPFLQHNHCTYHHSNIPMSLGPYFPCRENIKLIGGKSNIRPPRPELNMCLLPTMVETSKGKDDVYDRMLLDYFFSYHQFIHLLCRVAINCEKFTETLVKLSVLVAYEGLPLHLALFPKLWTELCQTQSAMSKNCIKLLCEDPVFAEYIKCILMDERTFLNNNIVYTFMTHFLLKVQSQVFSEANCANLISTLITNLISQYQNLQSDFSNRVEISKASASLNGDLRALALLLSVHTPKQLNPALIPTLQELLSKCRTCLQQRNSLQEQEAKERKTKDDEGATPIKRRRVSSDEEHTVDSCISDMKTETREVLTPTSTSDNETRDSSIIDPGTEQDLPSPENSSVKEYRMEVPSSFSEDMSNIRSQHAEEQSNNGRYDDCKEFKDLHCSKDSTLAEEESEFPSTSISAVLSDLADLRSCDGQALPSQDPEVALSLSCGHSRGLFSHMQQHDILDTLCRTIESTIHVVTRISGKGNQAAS

O=C(CCl)N1CCC2(CCC(O)CC2)CC1
inactive: USP34 -0.363 | USP36 -0.0873 | USP38 0.139 | USP39 0.333 | USP4 0.123

— the supplement of paper PMC11732987, “Enantioselective OTUD7B fragment discovery through chemoproteomics screening and high-throughput optimisation” (Communications Chemistry, 2025)
